Where “and” joins values, the source holds several entries; their conditions need not be identical. Identical values can stand only once. Records with an inconclusive call do not appear. Calls of active or inactive are those of the source. Unless noted, calls come from the whole dose curve; as a rule, active = well fitted curve in the direction sought with a large enough effect; inconclusive = small, poorly fitted or top-dose-only effect, or another doubt; inactive = no such curve, though single readings can be large; an effect the other way counts as inactive or inconclusive.
What was measured:
[1] = AP1 Signaling Pathway (AID 357; active = well fitted curve in either direction with a large enough effect, not every such curve was filed as active;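 note: ME-180 reporter cells stimulated with EGF at its EC50 level; % is set by controls: 0 for no effect and ±100 for the full control effect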); conditions: ME-180 AP-1-bla reporter, EGF-induced, beta-lactamase ratio, 5 h
In short: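 AP-1-bla ME-180 cells, Opti-MEM + 0.5% dialyzed FBS, plated overnight 37 °C. Cpd titration + EC50 EGF, 5 h 37 °C. CCF4 2.5 h RT; ex 405, em 460/530 ratio → %activity, AC50.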

[2] = molecular target: Cytochrome P450 1A2 (Homo sapiens) (UniProt P05177); assay: p450-cyp1a2 (AID 410; calls by dose curve; note: potency is the fitted concentration of half-maximal effect;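 for activity change, negative = inhibition: -100% = full effect of reference inhibitor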)
In short: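 Human CYP1A2 (20nM) demethylated Luciferin-ME at its Km (100uM) in 100mM KPO4. After 10 min compound preincubation, NADPH regeneration ran the reaction 60 min at room temperature. Luciferin was read by luminescence, normalized to 57 uM furafylline.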

[3] = NFAT Signaling Pathway (AID 444; active = well fitted curve in either direction with a large enough effect, not every such curve was filed as active;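 note: carbachol stimulus at about its EC50 of 1 µM final; % is set by controls: 0 for no effect and ±100 for the full control effect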); conditions: Jurkat NFAT-bla M1, carbachol, beta-lactamase ratio, 5 h
In short: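 Jurkat cells with NFAT-driven β-lactamase reporter and co-expressed M1 receptor, stimulated with carbachol (final 1 uM, ~EC50), compound titration, 5 h at 37 °C. CCF4 loaded 1 h at RT; 460/530 nm ratio gave %activity and AC50.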

[4] = Stat Signaling Pathway (AID 446; active = well fitted curve in either direction with a large enough effect, not every such curve was filed as active;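 note: ME-180 cervical cancer cells given 40 pM IL-6 alongside compound; SIE-controlled beta-lactamase reporter measured as 460/530 nm FRET emission ratio; % is set by controls: 0 for no effect and ±100 for the full control effect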); conditions: ME-180 SIE beta-lactamase reporter, IL-6 stimulated, 5 h; at 7.69 µM (top of the series) unless noted
In short: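 ME-180 SIE-bla cells; overnight plating; cpd + IL-6 40 pM, 5 h, 37 C; LiveBLAzer 2.5 h RT; 460/530 nm emission ratio. Normalized to 300 pM IL-6 and 125 nM JAK inhibitor controls.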

[5] = molecular target: Glucocorticoid receptor (Homo sapiens) (UniProt P04150); assay: GR-GFP Redistribution (AID 450;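 active = compounds whose dose series gives a full or clear partial fitted curve of increased nuclear translocation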; note: potency is the fitted concentration of half-maximal effect); conditions: U2OS GR-GFP nuclear translocation, laser cytometry, 2 h
[6] = molecular target: Glucocorticoid receptor (Homo sapiens) (UniProt P04150); assay: GR-EFC Redistribution (AID 451; calls by dose curve; note: potency is the fitted concentration of half-maximal effect); conditions: CHO-K1 GR-EFC translocation, beta-gal luminescence, 2 h
In short: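 CHO-K1 cells expressing nuclear EA and GR-ED fragments of b-gal; compounds titrated up to 46 uM final, 2 h at 37 C. GR nuclear translocation read as complemented b-gal luminescence after 1 h RT detection.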

[7] = molecular target: Mitogen-activated protein kinase 10 (Mus musculus) (UniProt Q61831); assay: JNK3 AlphaScreen Assay (AID 530; active = well fitted curve in either direction with a large enough effect, not every such curve was filed as active;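 note: kinase came from lysate of stimulated human HepG2 cells; signal reports phosphorylation of biotinylated GST-cJun 1-79 at Ser73 with 10 µM ATP; % is set by controls: 0 for no effect and ±100 for the full control effect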)
In short: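 qHTS format: compounds tested as titrations against IL-1beta/TNF-alpha-activated HepG2 lysate JNK3 with biotin-GST-cJun substrate and 10 uM ATP at room temperature. Loss of anti-phospho-cJun AlphaScreen signal indicates inhibition.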

[8] = molecular target: 3',5'-cyclic-AMP phosphodiesterase 4B (Homo sapiens) (UniProt Q07343); assay: qHTS Assay for Inhibitors of PDE-IV (AID 607; active = well fitted activation curve with a large enough effect in the main read-out, with a control signal flat, not every such curve was filed as active; note: % of control where 0% means no effect)
In short: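 ACTOne HEK293 cells carry a modified cAMP-gated CNG channel and express endogenous PDE4; plated 1000 cells/well, compounds up to 22.9 uM final. Membrane-potential dye fluorescence (ex 535/em 590) was read; parental cells received 10 uM forskolin + 100 uM RO 20-1724.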

[9] = qHTS Assay for Lipid Storage Modulators (AID 1519; calls by dose curve); conditions: Drosophila S3 cells, BODIPY lipid droplet/cell ratio, laser cytometry, cells loaded with oleic acid; for activity change, negative = inhibition: at 25.7 µM (top of the series)
In short: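 Cells seeded at 5,000 per well were treated with compounds over a concentration series and loaded with oleic acid (400 uM, as added). Lipid droplet fluorescence (488 nm excitation, 500-530 nm channel) was read by laser-scanning cytometry and normalized to 20 uM Triacsin C.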

[10] = molecular target: ATP-dependent 6-phosphofructokinase (Trypanosoma brucei brucei) (UniProt O15648); assay: qHTS Assay to Find Inhibitors of T. brucei phosphofructokinase: hit validation (AID 492961)
In short: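 Inhibition of parasite PFK is measured as reduced ADP formation, quantified via luciferase after ATP depletion. Assay used 0.1 mM ATP, 0.5 mM F6P, 1.25 nM enzyme, 45 min incubation.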

[11] = molecular target: Ubiquitin carboxyl-terminal hydrolase 1 (Homo sapiens) (UniProt O94782); assay: Inhibitors of USP1/UAF1: Pilot qHTS (AID 504865);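 note: rhodamine fluorescence freed from ubiquitin-rhodamine substrate followed over time; top concentration of the series differs between compounds; % is set by controls: 0 for no effect and ±100 for the full control effect; nearly all actives have a fitted effect of over 35% in size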
In short: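 1nM USP1/UAF1 + cpd, 15 min RT; start w/ Ub-Rho 150nM final; kinetic FL 480/540 nm, 6 reads q60 s. Buffer 50mM HEPES pH 7.8, 0.5mM EDTA, 1mM TCEP, 0.01% Tween-20, 0.1 mg/ml BSA.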

[12] = molecular target: Luciferin 4-monooxygenase (Photinus pyralis) (UniProt P08659); assay: Biochemical firefly luciferase enzyme assay for NPC (AID 624030);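 note: purified P. pyralis luciferase at 10 nM with luciferin and ATP substrate; 0% = DMSO and -100% = full luciferase inhibition by PTC124 control; nearly all actives have a fitted effect of over 70% in size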
In short: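 Purified P. pyralis luciferase at 10 nM in 50 mM Tris Acetate (final), luminescence read within 5 minutes of enzyme addition to compounds. Activity normalised to PTC124 versus DMSO; concentration-response curves classed by r2, magnitude and activity.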

[13] = qHTS profiling for inhibitors of Plasmodium falciparum proliferation (AID 504749);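 note: 0% = DMSO vehicle and full inhibition = artemisinin control; nearly all actives have a fitted effect of over 60% in size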; conditions: P. falciparum in erythrocytes, SYBR Green DNA, 72 h, at 12.8 µM (top of the series)
In short: (§1)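 Readout was DNA-dye fluorescence from lysed cultures, ex 485/em 535 nm. Parasitized red cells had grown 72 h with compound; data scaled between 0.29 uM artemisinin and DMSO wells and corrected using vehicle-only plates.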

AS120 = assay: as above; conditions: P. falciparum in erythrocytes, SYBR Green DNA, 72 h; series mostly up to 28.7 µM
In short: as §1

CP250 = assay: as above; conditions: P. falciparum in erythrocytes, SYBR Green DNA, 72 h; series mostly up to 12.8 µM
In short: as §1

[14] = molecular target: Pyruvate kinase (Leishmania mexicana) (UniProt Q27686); assay: qHTS Validation Assay for Inhibitors of Leishmania Mexicana Pyruvate Kinase (AID 945);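 note: 0% = DMSO only neutral control wells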
In short: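 Pyruvate kinase activity of E451W LmPYK (0.2 nM) was followed as ATP output after 1 h at room temperature with 0.5 mM PEP and 0.1 mM ADP, detected by PKLight luminescence.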

[15] = molecular target: Pyruvate kinase PKM (Homo sapiens) (UniProt P14618); assay: qHTS Assay for Activators of Human Muscle Pyruvate Kinase (AID 954; active = well fitted curve in the direction sought with a large enough effect, not every such curve was filed as active;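 note: 0% = uninhibited enzyme and -100% = no enzyme or full thiadiazolimine inhibition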)
In short: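 Luminescence from a luciferase ATP-detection/stop reagent reported PKM2 activity. Reactions contained 0.1 nM purified human enzyme, 0.5 mM PEP, 0.1 mM ADP and 7 mM MgCl2 at pH 7.2, run 1 h at RT.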

[16] = molecular target: Alpha-galactosidase A (Homo sapiens) (UniProt P06280); assay: Counterscreen for Glucocerebrosidase Inhibitors: qHTS Assay for Human alpha-Galactosidase at pH 4.5 (AID 992); note: 0% is about no effect
In short: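 Enzyme at 2 nM final was combined with compound (0.7 nM to 77 uM) and 80 uM 4-methylumbelliferyl alpha-D-galactopyranoside in 50 mM citric acid, 0.005% Tween-20, pH 4.5. After 20 min at room temperature, fluorescence was read (Ex 365/Em 440 nm); AC50 came from Hill fits.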

[17] = molecular target: alpha-glucosidase (Oryza sativa, rice) (UniProt Q653V4); assay: Counterscreen for Glucocerebrosidase Inhibitors: qHTS Assay for Rice alpha-Glucosidase at pH 5.0 (AID 997);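 note: 0% = full activity with enzyme and -100% = basal without enzyme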
In short: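 Rice alpha-glucosidase (4 nM final) with 400 uM 4-methylumbelliferyl-alpha-D-glucopyranoside in citrate buffer pH 5.0, 20 min at room temperature, stopped at pH 10; fluorescence 365/440 nm, compounds 0.7 nM–77 uM, AC50 from Hill fits.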

[18] = at 7.69 µM (top of the series) unless noted
[19] = measured here: cell count channel max response
[20] = measured here: lipid channel max response

Ubiquitin carboxyl-terminal hydrolase 1 (Homo sapiens), sequence (O94782 whole entry, looked up): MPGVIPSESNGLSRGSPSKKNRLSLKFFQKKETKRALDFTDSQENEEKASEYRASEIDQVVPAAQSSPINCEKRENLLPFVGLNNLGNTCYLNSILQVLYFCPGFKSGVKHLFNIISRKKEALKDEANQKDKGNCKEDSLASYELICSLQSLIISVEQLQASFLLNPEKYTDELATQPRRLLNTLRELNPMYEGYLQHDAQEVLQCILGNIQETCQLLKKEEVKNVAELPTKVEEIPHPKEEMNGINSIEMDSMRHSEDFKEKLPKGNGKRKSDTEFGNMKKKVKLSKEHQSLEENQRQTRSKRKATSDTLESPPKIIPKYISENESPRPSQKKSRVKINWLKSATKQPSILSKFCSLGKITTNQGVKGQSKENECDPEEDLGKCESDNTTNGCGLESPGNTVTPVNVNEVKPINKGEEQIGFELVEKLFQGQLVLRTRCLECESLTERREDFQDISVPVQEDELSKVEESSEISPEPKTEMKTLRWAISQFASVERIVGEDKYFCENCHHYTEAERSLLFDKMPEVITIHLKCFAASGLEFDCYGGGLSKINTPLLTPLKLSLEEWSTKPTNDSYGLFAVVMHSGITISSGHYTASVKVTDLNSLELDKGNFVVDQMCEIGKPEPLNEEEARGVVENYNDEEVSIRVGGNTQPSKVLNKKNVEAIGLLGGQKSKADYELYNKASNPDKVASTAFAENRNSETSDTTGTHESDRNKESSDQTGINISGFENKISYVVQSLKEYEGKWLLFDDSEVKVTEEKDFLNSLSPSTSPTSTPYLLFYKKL
Cytochrome P450 1A2 (Homo sapiens), sequence (P05177 whole entry, looked up): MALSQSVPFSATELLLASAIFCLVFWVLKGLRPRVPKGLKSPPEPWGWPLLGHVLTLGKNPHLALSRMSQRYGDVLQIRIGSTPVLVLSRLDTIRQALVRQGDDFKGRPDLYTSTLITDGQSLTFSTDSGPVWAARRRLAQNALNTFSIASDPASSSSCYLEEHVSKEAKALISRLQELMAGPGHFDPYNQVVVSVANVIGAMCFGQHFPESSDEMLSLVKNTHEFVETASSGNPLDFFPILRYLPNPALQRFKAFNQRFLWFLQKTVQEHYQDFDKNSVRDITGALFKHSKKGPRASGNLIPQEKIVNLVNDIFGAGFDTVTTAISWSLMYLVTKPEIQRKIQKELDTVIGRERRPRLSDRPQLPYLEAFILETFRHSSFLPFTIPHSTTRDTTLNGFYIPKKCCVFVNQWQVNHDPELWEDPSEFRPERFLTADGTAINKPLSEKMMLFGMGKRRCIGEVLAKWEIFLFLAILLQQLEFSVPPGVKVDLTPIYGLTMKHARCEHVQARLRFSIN
3',5'-cyclic-AMP phosphodiesterase 4B (Homo sapiens), sequence (Q07343 whole entry, looked up): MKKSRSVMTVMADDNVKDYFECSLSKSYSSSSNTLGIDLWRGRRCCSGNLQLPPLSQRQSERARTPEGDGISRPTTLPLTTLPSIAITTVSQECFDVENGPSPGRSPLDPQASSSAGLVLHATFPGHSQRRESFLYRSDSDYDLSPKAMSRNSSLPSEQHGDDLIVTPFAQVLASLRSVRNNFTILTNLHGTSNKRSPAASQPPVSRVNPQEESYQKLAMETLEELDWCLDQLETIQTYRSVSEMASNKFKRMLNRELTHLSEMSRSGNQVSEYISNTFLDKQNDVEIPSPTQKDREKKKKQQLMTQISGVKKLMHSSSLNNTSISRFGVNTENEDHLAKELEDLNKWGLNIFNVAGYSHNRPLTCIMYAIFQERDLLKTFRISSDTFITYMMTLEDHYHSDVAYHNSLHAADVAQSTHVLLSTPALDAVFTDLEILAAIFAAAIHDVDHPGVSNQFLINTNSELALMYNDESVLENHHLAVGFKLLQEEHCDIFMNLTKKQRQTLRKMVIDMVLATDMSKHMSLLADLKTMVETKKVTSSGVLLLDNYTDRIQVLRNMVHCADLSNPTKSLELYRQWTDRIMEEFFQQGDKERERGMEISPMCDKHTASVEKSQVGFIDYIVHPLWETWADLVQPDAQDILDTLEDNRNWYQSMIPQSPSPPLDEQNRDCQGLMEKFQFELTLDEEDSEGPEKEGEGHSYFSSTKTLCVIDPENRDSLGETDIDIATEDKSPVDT
Glucocorticoid receptor (Homo sapiens), sequence (P04150 whole entry, looked up, the tested form may be a part): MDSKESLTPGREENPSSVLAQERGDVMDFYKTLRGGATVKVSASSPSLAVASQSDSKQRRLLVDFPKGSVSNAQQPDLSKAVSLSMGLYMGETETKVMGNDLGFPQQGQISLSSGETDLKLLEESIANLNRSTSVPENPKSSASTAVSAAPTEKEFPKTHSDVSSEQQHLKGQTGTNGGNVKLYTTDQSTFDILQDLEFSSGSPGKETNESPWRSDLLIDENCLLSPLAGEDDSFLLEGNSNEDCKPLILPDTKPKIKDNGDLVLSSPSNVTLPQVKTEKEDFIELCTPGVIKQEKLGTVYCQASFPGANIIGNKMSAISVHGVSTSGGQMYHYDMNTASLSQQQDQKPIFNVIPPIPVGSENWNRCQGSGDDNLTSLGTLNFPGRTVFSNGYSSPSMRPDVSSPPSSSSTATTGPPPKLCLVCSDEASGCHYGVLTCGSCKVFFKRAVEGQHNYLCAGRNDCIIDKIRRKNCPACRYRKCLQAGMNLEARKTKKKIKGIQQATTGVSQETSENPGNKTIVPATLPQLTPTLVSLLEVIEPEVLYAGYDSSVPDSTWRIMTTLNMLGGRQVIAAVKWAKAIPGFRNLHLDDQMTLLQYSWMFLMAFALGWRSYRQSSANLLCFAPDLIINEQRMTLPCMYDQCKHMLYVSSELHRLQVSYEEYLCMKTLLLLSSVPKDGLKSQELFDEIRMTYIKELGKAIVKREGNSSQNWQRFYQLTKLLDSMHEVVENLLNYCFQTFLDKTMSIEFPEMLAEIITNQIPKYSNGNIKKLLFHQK
ATP-dependent 6-phosphofructokinase (Trypanosoma brucei brucei), sequence (O15648 whole entry, looked up): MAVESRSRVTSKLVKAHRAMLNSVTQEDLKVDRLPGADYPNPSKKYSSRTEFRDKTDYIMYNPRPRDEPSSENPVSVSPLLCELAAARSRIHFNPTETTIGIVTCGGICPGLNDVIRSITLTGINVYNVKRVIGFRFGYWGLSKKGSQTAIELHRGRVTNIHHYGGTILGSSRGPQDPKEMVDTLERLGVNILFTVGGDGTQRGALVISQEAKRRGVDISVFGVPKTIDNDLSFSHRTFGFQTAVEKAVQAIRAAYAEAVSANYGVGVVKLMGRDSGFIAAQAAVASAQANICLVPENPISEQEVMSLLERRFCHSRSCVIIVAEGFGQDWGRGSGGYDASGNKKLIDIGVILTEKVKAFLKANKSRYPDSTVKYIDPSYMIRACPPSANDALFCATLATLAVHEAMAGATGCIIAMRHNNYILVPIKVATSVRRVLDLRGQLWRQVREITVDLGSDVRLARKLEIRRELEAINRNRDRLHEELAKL
Luciferin 4-monooxygenase (Photinus pyralis), sequence (P08659 whole entry, looked up): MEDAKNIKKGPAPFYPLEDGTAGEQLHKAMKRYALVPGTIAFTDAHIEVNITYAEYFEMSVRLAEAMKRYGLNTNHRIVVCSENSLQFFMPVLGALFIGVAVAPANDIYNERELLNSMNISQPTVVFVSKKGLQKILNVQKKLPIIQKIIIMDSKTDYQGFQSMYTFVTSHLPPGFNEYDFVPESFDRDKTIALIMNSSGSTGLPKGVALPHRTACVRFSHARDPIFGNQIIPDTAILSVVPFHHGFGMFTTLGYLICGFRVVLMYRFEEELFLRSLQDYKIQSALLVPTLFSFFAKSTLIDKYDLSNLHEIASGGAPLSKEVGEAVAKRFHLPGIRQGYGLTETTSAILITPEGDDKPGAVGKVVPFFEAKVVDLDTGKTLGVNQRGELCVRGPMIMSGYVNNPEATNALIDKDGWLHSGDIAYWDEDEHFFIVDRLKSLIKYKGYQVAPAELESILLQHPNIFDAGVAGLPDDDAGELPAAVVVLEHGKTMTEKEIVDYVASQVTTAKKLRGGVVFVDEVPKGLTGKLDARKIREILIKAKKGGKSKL
Pyruvate kinase PKM (Homo sapiens), sequence (P14618 whole entry, looked up): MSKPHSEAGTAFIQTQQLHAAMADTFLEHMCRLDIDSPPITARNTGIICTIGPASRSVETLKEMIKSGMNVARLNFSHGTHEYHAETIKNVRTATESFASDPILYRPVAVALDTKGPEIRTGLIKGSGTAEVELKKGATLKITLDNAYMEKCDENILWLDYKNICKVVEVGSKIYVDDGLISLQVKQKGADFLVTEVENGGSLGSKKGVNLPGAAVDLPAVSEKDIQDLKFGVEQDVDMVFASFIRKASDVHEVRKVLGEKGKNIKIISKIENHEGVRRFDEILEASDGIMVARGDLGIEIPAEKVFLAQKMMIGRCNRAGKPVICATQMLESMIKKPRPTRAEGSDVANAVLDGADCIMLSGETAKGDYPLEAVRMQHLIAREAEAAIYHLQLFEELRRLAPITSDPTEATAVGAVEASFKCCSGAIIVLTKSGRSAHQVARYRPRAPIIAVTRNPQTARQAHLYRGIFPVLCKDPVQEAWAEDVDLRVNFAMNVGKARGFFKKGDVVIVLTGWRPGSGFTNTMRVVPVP
Alpha-galactosidase A (Homo sapiens), sequence (P06280 whole entry, looked up): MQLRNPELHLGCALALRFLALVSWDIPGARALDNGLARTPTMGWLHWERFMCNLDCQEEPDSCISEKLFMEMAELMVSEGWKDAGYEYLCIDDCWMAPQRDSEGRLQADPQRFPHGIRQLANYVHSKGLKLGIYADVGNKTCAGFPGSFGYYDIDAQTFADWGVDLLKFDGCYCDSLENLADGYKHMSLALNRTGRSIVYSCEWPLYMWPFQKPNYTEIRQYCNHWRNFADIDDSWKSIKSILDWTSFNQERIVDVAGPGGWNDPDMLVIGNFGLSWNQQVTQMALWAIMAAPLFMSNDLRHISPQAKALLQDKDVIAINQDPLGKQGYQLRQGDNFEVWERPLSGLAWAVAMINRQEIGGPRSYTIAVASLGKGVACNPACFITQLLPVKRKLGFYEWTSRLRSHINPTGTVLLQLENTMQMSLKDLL

NC(N)=NC[C@@H]1COC2(CCCCC2)O1
-12.5%: max response [9, 19]
inactive: activity change, negative = inhibition [1, 18] 13.7% [at 17.2 µM] | Potency [2] | activity change, negative = inhibition [3, 18] 18.5% [at 17.2 µM] | activity, negative = inhibition [4] 6.54% [at 17.2 µM] | Potency [5] > 20.6 µM | Potency [6] > 20.6 µM | Potency [7] | Potency [8] | activity change, negative = inhibition [9] -0.418% | outcome [10] | Potency [11] | outcome [12] | activity, negative = inhibition ([13]; parasite line A) -12.1% | activity, negative = inhibition ([13]; parasite line B) -13% | Potency (AS120) | Potency (CP250)
-12.6%: max response [9, 20]

CC(C)(O/N=C(\C(=O)N[C@@H]1C(=O)N2C(C(=O)[O-])=C(C[n+]3ccccc3)CS[C@@H]12)c1csc(N)n1)C(=O)O
-1.95%: max response [9, 20]
-1.74%: max response [9, 19]
inactive: activity change, negative = inhibition [1, 18] 8.59% [at 17.2 µM] | Potency [2] | activity change, negative = inhibition [3, 18] 7.85% [at 17.2 µM] | activity, negative = inhibition [4] 7.45% [at 17.2 µM] | Potency [5] > 20.6 µM | Potency [6] > 20.6 µM | Potency [7] | Potency [8] | activity change, negative = inhibition [9] 0.159% | outcome [10] | Potency [11] | outcome [12] | activity, negative = inhibition ([13]; parasite line A) 2.04% | activity, negative = inhibition ([13]; parasite line B) -2.21% | Potency (AS120) | Potency (CP250)

COc1cc(=O)n(C)c2c(OC[C@@H](O)C(C)(C)O)cccc12
-18.8%: max response [9, 20]
active: Potency [2] 20 µM and 12.6 µM
-7.54%: max response [9, 19]
inactive: activity change, negative = inhibition ([1]; at 17.2 µM (top of the series)) 11.5% | activity change, negative = inhibition ([1]; at 38 µM (top of the series)) 3.48% | activity change, negative = inhibition ([3]; at 17.2 µM (top of the series)) 1.64% | activity change, negative = inhibition ([3]; at 38 µM (top of the series)) 5.18% | Potency [5] > 46 µM and > 20.6 µM | Potency [6] > 46 µM and > 20.6 µM | Potency [7] | Potency [8] | outcome [14] | outcome [15] | outcome [16] | outcome [17] | activity change, negative = inhibition [9] -2.03% | Potency [11]
